# From PubChem BioAssay (NCATS)
# Records with an inconclusive call do not appear. Unmarked numbers belong to inactive results. Calls of active or inactive are those of the source. Calls follow the shape of the dose curve; as a rule, active = well fitted inhibition curve with a large enough effect; inconclusive = small, poorly fitted or top-dose-only effect; inactive = flat fitted curve, though single readings scatter.
# Test system: CP238
# Test: qHTS profiling for inhibitors of Plasmodium falciparum proliferation (AID 504749); also: nearly all actives have a fitted effect of over 60% in size;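 as to activity, negative = inhibition: 0% = DMSO vehicle and full inhibition = artemisinin control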
# Conditions: P. falciparum in erythrocytes, SYBR Green DNA, 72 h; series mostly up to 28.7 µM; activity, negative = inhibition: at the top concentration
# Procedure, shortened: (§1)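 Each compound contacts P. falciparum-infected red blood cells for 72 h at 37 C; lysis buffer (Tris, EDTA, saponin, Triton X, SYBR Green I) is added and fluorescence measured next morning; values normalized to controls.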
# Potency is read from the fitted curve at half-maximal effect.
Structure (SMILES),"activity, negative = inhibition [%]",Potency
C=Cc1ccc(S(=O)(=O)O)cc1,2.94,
OCC1(CO)COC(C(Cl)(Cl)Cl)OC1,6.09,
CC(C)(C)CC(C)(C)c1cc(Cc2cc(C(C)(C)CC(C)(C)C)cc(-n3nc4ccccc4n3)c2O)c(O)c(-n2nc3ccccc3n2)c1,4.81,
O=C(O)c1ccc(OCCn2ccnc2)cc1,9.31,
CC(C)c1ncc([N+](=O)[O-])n1C,1.06,
CN1c2c(nc(N)[nH]c2=O)NCC1CNc1ccc(C(=O)NC(CCC(=O)O)C(=O)O)cc1 (configuration not stated),0.54,
N=C(N)n1cccn1,1.87,
N[C@H](CC(=O)O)C(=O)O,9.88,
NCC(O)CC(=O)O (configuration not stated),8.79,
CCN(CC)C(=O)c1cccnc1,1.15,
CCOC(C)OCC,3.97,
FCOC(C(F)(F)F)C(F)(F)F,5.68,
CN[C@@H]1[C@H](O[C@H]2[C@H](O[C@H]3[C@H](O)[C@@H](O)[C@H](N=C(N)N)[C@@H](O)[C@@H]3N=C(N)N)O[C@@H](C)[C@]2(O)C=O)O[C@@H](CO)[C@H](O)[C@H]1O,6.45,
CC(C)[C@@H](N)C(=O)O,1.57,
O=C(O)COc1ccc(CCNS(=O)(=O)c2ccccc2)s1,9.17,
CC(=O)Nc1ccc(OC(=O)c2ccccc2O)cc1,3.49,
CC(C)O,7.12,
C=CC[C@@H]1/C=C(\C)C[C@H](C)C[C@H](OC)[C@H]2O[C@@](O)(C(=O)C(=O)N3CCCC[C@H]3C(=O)O[C@H](/C(C)=C/[C@@H]3CC[C@@H](O)[C@H](OC)C3)[C@H](C)[C@@H](O)CC1=O)[C@H](C)C[C@@H]2OC,,1120 nM (active)
Cc1cc(=O)c(C(=O)N[C@@H](C(=O)N[C@@H]2C(=O)N3C(C(=O)O)=C(CSc4nnnn4C)CS[C@H]23)c2ccc(O)cc2)c[nH]1,4.12,

# Test system: CP247
# Test: as above
# Conditions: P. falciparum in erythrocytes, SYBR Green DNA, 72 h; series mostly up to 28.7 µM; activity, negative = inhibition: at the top concentration
# Procedure, shortened: as §1
Structure (SMILES),"activity, negative = inhibition",Potency
CC/C=C\C/C=C\C/C=C\C/C=C\C/C=C\C/C=C\CCC(=O)O,-17%,
O=C(O)/C=C/c1ccccc1,1.43%,
CC(=O)Oc1cccc(C(=O)O)c1OC(C)=O,13.6%,
CC(CNC(=O)c1cccnc1)NC(=O)c1cccnc1 (configuration not stated),4.86%,
CN=C1C=CC(=C(c2ccc(N(C)C)cc2)c2ccc(N(C)C)cc2)C=C1,,708 nM (active)
CC/C(=C(/CC)c1ccc(OP(=O)(O)O)cc1)c1ccc(OP(=O)(O)O)cc1,12%,
ClC(Cl)Cl,18.4%,
CCCCCCCCCCCCCCCCCC[N+](C)(C)CCC[Si](OC)(OC)OC,4.31%,
Oc1cc(O)cc(O)c1,8.24%,
CC(=O)Nc1c(I)c(C(=O)O)c(I)c(N(C)C(C)=O)c1I,-0.828%,
CC(C)CCC[C@@H](C)[C@H]1CC[C@H]2[C@@H]3CC=C4C[C@@H](O)CC[C@]4(C)[C@H]3CC[C@]12C,8.11%,
CCCCCCCCCCCCOCCCN,5.85%,
CC(C)(C)c1ccc2c(S(=O)(=O)O)c(C(C)(C)C)ccc2c1,3.74%,
CCSc1ccc2c(c1)N(CCCN1CCN(C)CC1)c1ccccc1S2,-5.29% [at 12.8 µM],
c1ccc(-n2cnnn2)cc1,-24.9%,
CN1CCC(OC(=O)C(Oc2ccc(Cl)cc2)Oc2ccc(Cl)cc2)CC1,2.12%,
CC(C)Cc1ccc([C@@H](C)C(=O)NS(C)(=O)=O)cc1,0.322%,

Structure (SMILES),"activity, negative = inhibition",Potency
CCCc1ccc(C(=O)O)cc1,6.83%,
CNC(=O)c1c(I)c(C(=O)NCC(=O)Nc2c(I)c(C(=O)O)c(I)c(C(=O)NCCO)c2I)c(I)c(N(C)C(C)=O)c1I,-2.36%,
CC1CC(O)CC(C)(C)C1 (configuration not stated),1.88%,
C=Cc1ccc(S(=O)(=O)O)cc1,1.79%,
OCC1(CO)COC(C(Cl)(Cl)Cl)OC1,6.79%,
CC(C)(C)CC(C)(C)c1cc(Cc2cc(C(C)(C)CC(C)(C)C)cc(-n3nc4ccccc4n3)c2O)c(O)c(-n2nc3ccccc3n2)c1,11.8%,
O=C(O)c1ccc(OCCn2ccnc2)cc1,-22.1%,
CC(C)c1ncc([N+](=O)[O-])n1C,6.91%,
CN1c2c(nc(N)[nH]c2=O)NCC1CNc1ccc(C(=O)NC(CCC(=O)O)C(=O)O)cc1 (configuration not stated),-0.45%,
N=C(N)n1cccn1,-2.76%,
N[C@H](CC(=O)O)C(=O)O,-4.69%,
NCC(O)CC(=O)O (configuration not stated),1.99%,
CCN(CC)C(=O)c1cccnc1,4.48%,
CCOC(C)OCC,1.68%,
FCOC(C(F)(F)F)C(F)(F)F,7.14%,
CN[C@@H]1[C@H](O[C@H]2[C@H](O[C@H]3[C@H](O)[C@@H](O)[C@H](N=C(N)N)[C@@H](O)[C@@H]3N=C(N)N)O[C@@H](C)[C@]2(O)C=O)O[C@@H](CO)[C@H](O)[C@H]1O,7.82%,
